Reference: PubChem BioAssay AID1159580 (chemical genetic matrix, 2015)
The whole screen tested about 5,500 compounds, of which about 2,000 (36%) were called active. Roughly 18% stayed inconclusive and do not appear here. The list shows a part of the results. A number with no mark means an inactive call. No stated cut-off is given here; in the data, active means normalized growth mostly below about 0.91 (no sharp cut-off); inconclusive means no clear call, values can overlap the other calls; inactive means mostly above about 0.92.

Test: chemical genetic growth profiling, strain panel (AID 1159580);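 further: tested at 20 µM; growth read once vehicle control cultures reached saturation at 30 °C; 1 = growth at the plate median or of vehicle wells; lower values mean less growth of the strain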
Conditions: S. cerevisiae deletion strains, growth OD

Compound: CC[C@H](C)C(=O)O[C@H]1CCC=C2C=C[C@H](C)C(CCC3C[C@@H](O)CC(=O)O3)[C@H]21 (stereo partly drawn)
- normalized growth (locus YAL021C, strain ccr4, active compounds read low): 0.894 (active)
- normalized growth (locus YAL026C, strain drs2, active compounds read low): 1.02
- normalized growth (locus YAL030W, strain snc1, active compounds read low): 0.997
- normalized growth (locus YBL061C, strain skt5, active compounds read low): 1.01
- normalized growth (locus YBR009C, strain hhf1, active compounds read low): 1
- normalized growth (locus YBR021W, strain FUR4, active compounds read low): 0.958
- normalized growth (locus YBR023C, strain chs3, active compounds read low): 1.01
- normalized growth (locus YBR171W, strain sec66, active compounds read low): 1.02
- normalized growth (locus YBR229C, strain ROT2, active compounds read low): 0.983
- normalized growth (locus YBR231C, strain swc5, active compounds read low): 0.95
- normalized growth (locus YBR279W, strain paf1, active compounds read low): 1
- normalized growth (locus YCL011C, strain gbp2, active compounds read low): 1.01
- normalized growth (locus YCL016C, strain dcc1, active compounds read low): 0.997
- normalized growth (locus YCL029C, strain bik1, active compounds read low): 0.969
- normalized growth (locus YCL061C, strain MRC1, active compounds read low): 1
- normalized growth (locus YCL069W, strain vba3, active compounds read low): 1
- normalized growth (locus YCR088W, strain abp1, active compounds read low): 1.01
- normalized growth (locus YDL005C, strain med2, active compounds read low): 0.988
- normalized growth (locus YDL035C, strain GPR1, active compounds read low): 0.981
- normalized growth (locus YDL040C, strain nat1, active compounds read low): 1
- normalized growth (locus YDL074C, strain BRE1, active compounds read low): 0.957
- normalized growth (locus YDL101C, strain DUN1, active compounds read low): 0.989
- normalized growth (locus YDL134C, strain PPH21, active compounds read low): 1.01
- normalized growth (locus YDL185W, strain tfp1, active compounds read low): 0.978
- normalized growth (locus YDL192W, strain arf1, active compounds read low): 0.972
- normalized growth (locus YDR001C, strain nth1, active compounds read low): 1
- normalized growth (locus YDR069C, strain doa4, active compounds read low): 1.01
- normalized growth (locus YDR101C, strain arx1, active compounds read low): 0.974
- normalized growth (locus YDR137W, strain rgp1, active compounds read low): 1.39 [resistant] (active)
- normalized growth (locus YDR150W, strain NUM1, active compounds read low): 0.997
- normalized growth (locus YDR159W, strain sac3, active compounds read low): 1.04
- normalized growth (locus YDR162C, strain NBP2, active compounds read low): 0.987
- normalized growth (locus YDR195W, strain ref2): 1
- normalized growth (locus YDR297W, strain sur2, active compounds read low): 1
- normalized growth (locus YDR318W, strain mcm21, active compounds read low): 0.992
- normalized growth (locus YDR334W, strain swr1, active compounds read low): 0.997
- normalized growth (locus YDR335W, strain msn5, active compounds read low): 0.999
- normalized growth (locus YDR388W, active compounds read low): 0.981
- normalized growth (locus YDR392W, strain spt3, active compounds read low): 0.989
- normalized growth (locus YDR502C, strain sam2, active compounds read low): 1.02
- normalized growth (locus YEL003W, strain gim4, active compounds read low): 1.02
- normalized growth (locus YEL037C, strain rad23, active compounds read low): 1
- normalized growth (locus YEL061C, strain CIN8 (second series), active compounds read low): 0.999
- normalized growth (locus YEL061C, strain CIN8, active compounds read low): 0.99
- normalized growth (locus YER015W, strain faa2, active compounds read low): 1.01
- normalized growth (locus YER016W, strain bim1, active compounds read low): 0.999
- normalized growth (locus YER110C, active compounds read low): 0.968
- normalized growth (locus YER111C, strain swi4, active compounds read low): 0.995
- normalized growth (locus YER155C, strain BEM2 (second series), active compounds read low): 1.02
- normalized growth (locus YER155C, strain BEM2, active compounds read low): 0.967
- normalized growth (locus YER167W, strain BCK2, active compounds read low): 0.99
- normalized growth (locus YFR010W, strain ubp6, active compounds read low): 1.03
- normalized growth (locus YGL078C, strain dbp3, active compounds read low): 0.971
- normalized growth (locus YGL086W, strain mad1, active compounds read low): 0.956
- normalized growth (locus YGL167C, strain pmr1, active compounds read low): 0.996
- normalized growth (locus YGL173C, strain kem1, active compounds read low): 1.01
- normalized growth (locus YGL227W, strain vid30, active compounds read low): 1
- normalized growth (locus YGL240W, strain doc1, active compounds read low): 1.02
- normalized growth (locus YGL248W, strain PDE1, active compounds read low): 0.998
- normalized growth (locus YGL253W, strain hxk2, active compounds read low): 1.01
- normalized growth (locus YGR135W, strain pre9, active compounds read low): 1
- normalized growth (locus YGR252W, strain gcn5, active compounds read low): 1.03
- normalized growth (locus YHR013C, strain ard1, active compounds read low): 0.947
- normalized growth (locus YHR027C, strain rpn1, active compounds read low): 1.02
- normalized growth (locus YHR030C, strain SLT2, active compounds read low): 0.982
- normalized growth (locus YHR079C, strain IRE1 (second series), active compounds read low): 0.98
- normalized growth (locus YHR094C, strain hxt1, active compounds read low): 0.981
- normalized growth (locus YHR129C, strain ARP1, active compounds read low): 0.987
- normalized growth (locus YHR142W, strain chs7, active compounds read low): 1.01
- normalized growth (locus YHR200W, strain rpn10, active compounds read low): 0.978
- normalized growth (locus YIL066C, strain RNR3, active compounds read low): 0.989
- normalized growth (locus YIL073C, strain SPO22, active compounds read low): 0.975
- normalized growth (locus YIL125W, strain kgd1, active compounds read low): 0.99
- normalized growth (locus YIR030C, strain dcg1, active compounds read low): 0.981
- normalized growth (locus YJL092W, strain hpr5, active compounds read low): 1.01
- normalized growth (locus YJL095W, strain BCK1 (second series), active compounds read low): 1.01
- normalized growth (locus YJL095W, strain BCK1, active compounds read low): 1.03
- normalized growth (locus YJL115W, strain asf1, active compounds read low): 1
- normalized growth (locus YJL129C, strain trk1, active compounds read low): 1.04
- normalized growth (locus YJL134W, strain LCB3, active compounds read low): 0.977
- normalized growth (locus YJL154C, strain vps35, active compounds read low): 1
- normalized growth (locus YJL164C, strain tpk1, active compounds read low): 1.01
- normalized growth (locus YJL166W, strain qcr8, active compounds read low): 1.02
- normalized growth (locus YJL168C, strain set2, active compounds read low): 0.975
- normalized growth (locus YJL187C, strain SWE1 (second series), active compounds read low): 0.994
- normalized growth (locus YJL187C, strain SWE1, active compounds read low): 1
- normalized growth (locus YJR043C, strain POL32, active compounds read low): 0.978
- normalized growth (locus YKL009W, strain mrt4, active compounds read low): 0.864 (active)
- normalized growth (locus YKL068W, active compounds read low): 0.987
- normalized growth (locus YKL085W, strain MDH1 (second series), active compounds read low): 0.966
- normalized growth (locus YKL085W, strain MDH1, active compounds read low): 0.966
- normalized growth (locus YKL160W, strain elf1, active compounds read low): 1.01
- normalized growth (locus YKL190W, strain CNB1, active compounds read low): 0.993
- normalized growth (locus YKR001C, strain vps1, active compounds read low): 0.973
- normalized growth (locus YKR026C, strain gcn3, active compounds read low): 0.981
- normalized growth (locus YKR091W, strain srl3, active compounds read low): 1
- normalized growth (locus YLL001W, strain dnm1, active compounds read low): 1.01
- normalized growth (locus YLL026W, active compounds read low): 1.01
- normalized growth (locus YLL041C, strain sdh2, active compounds read low): 1
- normalized growth (locus YLR027C, strain aat2, active compounds read low): 1.01
- normalized growth (locus YLR039C, strain RIC1, active compounds read low): 1.15
- normalized growth (locus YLR058C, strain SHM2, active compounds read low): 0.989
- normalized growth (locus YLR102C, strain apc9, active compounds read low): 0.973
- normalized growth (locus YLR221C, strain rsa3, active compounds read low): 1.02
- normalized growth (locus YLR258W, strain gsy2, active compounds read low): 1.01
- normalized growth (locus YLR262C, strain YPT6 (second series), active compounds read low): 1.22 [resistant] (active)
- normalized growth (locus YLR262C, strain YPT6, active compounds read low): 1.07
- normalized growth (locus YLR268W, strain sec22, active compounds read low): 0.954
- normalized growth (locus YLR320W, strain mms22, active compounds read low): 1.02
- normalized growth (locus YLR330W, strain CHS5, active compounds read low): 0.991
- normalized growth (locus YLR342W, strain FKS1 (second series), active compounds read low): 1.03
- normalized growth (locus YLR342W, strain FKS1, active compounds read low): 1.01
- normalized growth (locus YLR357W, strain rsc2, active compounds read low): 1.01
- normalized growth (locus YLR370C, strain arc18, active compounds read low): 1
- normalized growth (locus YLR371W, strain rom2, active compounds read low): 0.955
- normalized growth (locus YLR384C, strain iki3, active compounds read low): 1.01
- normalized growth (locus YLR418C, strain cdc73, active compounds read low): 1
- normalized growth (locus YML016C, strain PPZ1, active compounds read low): 0.999
- normalized growth (locus YML032C, strain rad52, active compounds read low): 1.03
- normalized growth (locus YML120C, strain ndi1, active compounds read low): 1.02
- normalized growth (locus YML124C, strain tub3, active compounds read low): 0.983
- normalized growth (locus YMR058W, strain fet3, active compounds read low): 1.01
- normalized growth (locus YMR078C, strain ctf18, active compounds read low): 0.997
- normalized growth (locus YMR125W, strain sto1, active compounds read low): 1.02
- normalized growth (locus YMR129W, active compounds read low): 1
- normalized growth (locus YMR205C, strain PFK2, active compounds read low): 1.01
- normalized growth (locus YMR223W, strain ubp8, active compounds read low): 0.995
- normalized growth (locus YMR231W, strain pep5, active compounds read low): 0.996
- normalized growth (locus YMR307W, strain GAS1, active compounds read low): 1.07
- normalized growth (locus YNL067W, strain RPL9B, active compounds read low): 1
- normalized growth (locus YNL071W, strain lat1, active compounds read low): 1
- normalized growth (locus YNL209W, strain ssb2, active compounds read low): 1.02
- normalized growth (locus YNL233W, strain BNI4, active compounds read low): 1.01
- normalized growth (locus YNL248C, strain rpa49, active compounds read low): 1.02
- normalized growth (locus YNL250W, strain rad50, active compounds read low): 0.977
- normalized growth (locus YNL271C, strain bni1, active compounds read low): 0.977
- normalized growth (locus YNL298W, strain CLA4, active compounds read low): 0.968
- normalized growth (locus YNL307C, strain MCK1, active compounds read low): 0.978
- normalized growth (locus YNL322C, strain KRE1 (second series), active compounds read low): 1.01
- normalized growth (locus YNL322C, strain KRE1, active compounds read low): 0.989
- normalized growth (locus YNR049C, strain mso1, active compounds read low): 1.01
- normalized growth (locus YNR052C, strain pop2, active compounds read low): 0.966
- normalized growth (locus YOL012C, strain htz1): 0.865
- normalized growth (locus YOL147C, strain pex11, active compounds read low): 0.994
- normalized growth (locus YOR001W, strain rrp6, active compounds read low): 1.01
- normalized growth (locus YOR061W, strain CKA2, active compounds read low): 0.985
- normalized growth (locus YOR069W, strain VPS5, active compounds read low): 0.981
- normalized growth (locus YOR070C, strain gyp1, active compounds read low): 1.02
- normalized growth (locus YOR080W, strain dia2, active compounds read low): 1
- normalized growth (locus YOR083W, strain WHI5, active compounds read low): 1.01
- normalized growth (locus YOR106W, strain vam3, active compounds read low): 1.04
- normalized growth (locus YOR136W, strain idh2, active compounds read low): 0.977
- normalized growth (locus YOR144C, strain elg1, active compounds read low): 0.977
- normalized growth (locus YOR184W, strain ser1, active compounds read low): 0.957
- normalized growth (locus YOR265W, strain rbl2, active compounds read low): 1
- normalized growth (locus YOR270C, strain vph1, active compounds read low): 0.999
- normalized growth (locus YOR290C, strain snf2, active compounds read low): 0.991
- normalized growth (locus YOR316C, strain cot1, active compounds read low): 0.983
- normalized growth (locus YPL051W, strain arl3, active compounds read low): 1.02
- normalized growth (locus YPL078C, strain atp4, active compounds read low): 1.01
- normalized growth (locus YPL106C, strain sse1, active compounds read low): 1.06
- normalized growth (locus YPL240C, strain hsp82, active compounds read low): 1.01
- normalized growth (locus YPL241C, strain CIN2, active compounds read low): 0.981
- normalized growth (locus YPR119W, strain clb2, active compounds read low): 0.979
- normalized growth (locus YPR141C, strain kar3, active compounds read low): 0.963
- normalized growth (locus YPR163C, strain tif3, active compounds read low): 0.992
- normalized growth (locus YPR167C, strain met16, active compounds read low): 1
- normalized growth (strain wtn01, active compounds read low): 0.935
